# PubChem BioAssay (NCI)
# Compounds without any hit were thinned out: in the full panel of roughly 79,000, 15% have a hit. Unmarked numbers belong to inactive results. Active and inactive are the calls of the source. Rule as the data show it: active = growth inhibition above about 70%; inactive = the rest.
# Assay: NCI Yeast Anticancer Drug Screen. Data for the bub3 strain (AID 167)
# Details: S. cerevisiae bub3 mutant strain, at 50.0 µM, active compounds read high
# Summary of the method: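 Part of a panel of yeast mutants defective in DNA damage repair or cell cycle regulation. Each strain is grown with compound, and inhibition is calculated relative to solvent-treated cultures.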
row,Structure (SMILES),growth inhibition
1,O=S1(=O)CC(N2CCOCC2)C2=C(O1)c1sc(-c3ccccc3)nc1CC2 (stereo not given),-4.55%
2,O=C(Cn1c(-c2ccccc2)cc2ccccc21)N1CCOCC1,1.65%
3,CCOC(=O)/C(C(C)=O)=C1\C(=O)c2ccccc2-c2ccccc21,12.9%
4,COC(=O)C1=C(C(=O)OC)C2(C3C(SC)=CC(C)(C)CC3S1)N(Cc1ccccc1)CCN2Cc1ccccc1 (stereo not given),-8.7%
5,CCCO[C@@H]1[C@@H](OC(C)=O)[C@@H](OC(C)=O)C(C)(C)/C=C/[C@H](C)C(=O)[C@@]2(OC(C)=O)C[C@@](C)(OC(C)=O)[C@H](OC(C)=O)[C@@H]2[C@H]2OC(=O)CC[C@@]12OC(=O)c1ccccc1,-48.8%
6,O=C(NC1=C(Cl)C(=O)c2ccccc2C1=O)C(=O)c1c(O)c2ccccc2oc1=O,84.6% (active)
7,Clc1ccc2c(N3CCC(CCC4CCN(c5ncnc6cc(Cl)ccc56)CC4)CC3)ncnc2c1,-14.6%
8,Cn1cnnc1Sc1c([N+](=O)[O-])nc(-c2ccc([N+](=O)[O-])cc2)n1C,11.6%
9,COc1ncn(C2CC(OC(=O)c3ccc(C)cc3)C(COC(=O)c3ccc(C)cc3)O2)c(=O)n1 (stereo not given),-0.6%
10,CC(C)Cn1cnc2c(Cl)nc3ccccc3c21,33.5%
11,O=c1cc(-c2ccc(F)cc2)oc2ccccc12,13.7%
12,CC(=O)OCC12CCC(C)=CC1O[C@H]1[C@@H](OC(C)=O)[C@H](OC(C)=O)[C@]2(C)[C@@]12CO2 (stereo not given in full),-14.6%
13,COC(=O)C(Cl)(Cl)c1nc(NC(C)=O)[nH]c(=O)c1Cl,-16.4%
14,O=C(Nc1ccc(F)cc1)C(=O)C(C1OC(=O)c2ccccc21)[N+](=O)[O-] (stereo not given),10.8%
15,O=C1CC2(CCCc3sccc32)C(=O)N1 (stereo not given),-5.6%
16,Cn1c(=O)c2c(nc(CCCCCCCCc3nc4c(c(=O)n(C)c(=O)n4C)n3C)n2C)n(C)c1=O,-14.8%
17,O=C1/C(=C\c2ccccn2)c2ccccc2N1Cc1ccccc1,11.2%
18,CC12NN=NC1C(=O)NC2=O (stereo not given),-3.1%
19,CCCCC(=O)N1SC(NC(=O)OC)=Nc2ccccc21,92.4% (active)
20,Clc1ccc2c(c1)-c1c3c(nn1-c1ccccc1)-c1ccccc1SC3O2 (stereo not given),-1.5%

row,Structure (SMILES),growth inhibition
1,CC(=O)C(N)C(C)C (stereo not given),1.65%
2,CN(C)C(=S)/N=c1\ssc(=S)n1Cc1cccs1,-9.4%
3,CCOC(=O)C1CC(C)CC1=O (stereo not given),1.35%
4,N#Cc1ccc(/C=N\NC(=O)CCSCCC(=O)N/N=C/c2ccc(C#N)cc2)cc1,13.1%
5,CCOC(=O)c1ccc(NC(=O)Nc2cc(C(F)(F)F)ccc2Cl)cc1,86.7% (active)
6,CCOC(C)C=O (stereo not given),-7.6%
7,CC(C)(C)NC(=O)C12C3C4C1C1C2C3C41C(=O)NC(C)(C)C (stereo not given),-26.1%
8,COC(=O)/C=C(\C)Nc1cccc([N+](=O)[O-])c1,-0.75%
9,COC(=O)C1Cc2ccccc2C1=O (stereo not given),-11.8%
10,CCC(CCCCCc1ccccc1)(C(=O)O)C(=O)O,-5.2%
11,CC1CN=C(N(C(=O)Nc2ccc(Cl)c(Cl)c2)c2ccccc2)S1 (stereo not given),-2.55%
12,COC(=O)c1c(O)ccc(O)c1C(=O)OC,-6.4%
13,O=C(CCCCCCCCC(=O)NCC1(c2ccccc2)CCNCC1)NCC1(c2ccccc2)CCNCC1,-23.9%
14,NC(=O)C(CCN1CCCCC1)c1ccccc1 (stereo not given),5.45%
15,CC(C)(C)OC(=O)N1CC(C)(C)N2C(=O)C3(CCCO3)C12 (stereo not given),-16.6%
16,O=[N+]([O-])c1cccc(C2=NON(c3ncccn3)C3N=CC=CN23)c1 (stereo not given),-9.65%
17,O=C1NC(=O)[C@@H](OCC2CCCCC2)[C@@H]2OCC3OC(C(O)C3O)C12 (stereo not given in full),10.3%
18,O=C(NO)/C(CC(=O)c1ccccc1O)=N\O,-4.15%
19,COc1cccc2c1N=c1c(Cl)c3c(c(Cl)c1O2)=Nc1c(OC)cccc1O3,-8.5%
20,CN=Cc1ccccc1O.CN=Cc1ccccc1O.[Cu+2],-2.5%
